Mtb BioA inh: BioA (M. tuberculosis) enzyme inhibition | inhibition, % at 9.99 µM | purified M. tuberculosis BioA enzyme, plate reader | AID 602481 | actives 0.096% (n = 360,000); in the data active = inhibition above about 40%
Mtb hypoxia inh: Mtb hypoxia fluorescent reporter inhibition | M. tuberculosis hypoxia-regulated fluorescent reporter, fluorescence | fluorescence inhibition, % (no concentration beside the values) | actives 0.1% (n = 300,000); in the data active = fluorescence inhibition mostly above about 23%, no sharp cut-off; inactive = mostly below about 17%
FadD28 FP inh: inhibitors of Mycobacterium tuberculosis FadD28 bisubstrate binding; inhibition, % at 12.5 µM; actives 0.22% (n = 360,000); FadD28 bisubstrate probe binding, fluorescence polarization; in the data active = inhibition above about 8.5%, passing the limit was not always enough
FBA Mtb inh: Mtb fructose-bisphosphate aldolase inhibition. P9WQA3. purified M. tuberculosis FBA, fluorescence read-out. inhibition, % at 1 µM. actives 2.3% (n = 360,000). AID 588726; in the data active = inhibition above about 27%
Target sequence (P9WQA3 whole entry, looked up): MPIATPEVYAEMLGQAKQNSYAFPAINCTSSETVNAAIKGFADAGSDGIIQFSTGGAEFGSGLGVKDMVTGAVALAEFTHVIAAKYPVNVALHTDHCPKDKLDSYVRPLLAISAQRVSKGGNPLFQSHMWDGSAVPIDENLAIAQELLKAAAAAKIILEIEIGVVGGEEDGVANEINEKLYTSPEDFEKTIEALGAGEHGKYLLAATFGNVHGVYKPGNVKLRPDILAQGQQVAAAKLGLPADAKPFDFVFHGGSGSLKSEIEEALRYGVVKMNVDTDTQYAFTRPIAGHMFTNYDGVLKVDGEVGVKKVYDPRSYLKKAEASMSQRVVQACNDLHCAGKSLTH
GDH-TPI counter: GDH-TPI coupled enzyme inhibition counter-screen; GDH-TPI coupled enzyme counterscreen, NADH absorbance; AID 588335; actives 1.2% (n = 360,000); inhibition, % at 4.8 µM; in the data active = inhibition above about 30%
Hits are given with their value; i = inactive; nt = no result given; + = active, no number. Hits are enriched below; roughly 2.9% of the tested compounds scored in any of these assays.

SMILES | Mtb BioA inh | Mtb hypoxia inh | FadD28 FP inh | FBA Mtb inh | GDH-TPI counter
CCOc1cc(C2C(C(=O)OC)=CN(Cc3ccc(Cl)cc3)C=C2C(=O)OC)ccc1O | nt | i | i | i | i
O=S(=O)(NN=Cc1cn(Cc2ccccc2)c2ccccc12)c1ccccc1 | nt | i | nt | nt | nt
O=c1cc(-c2ccccc2Cl)oc2ccc([N+](=O)[O-])c(O)c12 | i | i | i | i | i
CC(=O)c1cccc(NC(=O)c2ccc([N+](=O)[O-])o2)c1 | i | i | i | i | 46
Cc1oc2c(CN3CCCC3)c(O)ccc2c(=O)c1Oc1ccccc1Br | nt | i | i | + | i
C[C@@H](O)C#Cc1ccc([C@H]2[C@H]3CN(C(=O)c4cccc(F)c4)CCCCN3[C@H]2CO)cc1 | i | nt | nt | nt | nt
O=C(Cc1ccncc1)N1CC[C@@H]2[C@H](CO)Nc3ccc(Br)cc3[C@@H]21 | i | nt | nt | nt | nt
COc1ccc(N=c2cc(-c3ccc(OC)cc3)oc3ccccc23)cc1 | nt | nt | i | i | i
COC(=O)c1ccc(COc2ccc(/C=N/Nc3nc(C)cc(=O)[nH]3)cc2)cc1 | i | nt | i | i | 36
O=C(c1coc(=O)c(Br)c1)N1CCC(C(O)(c2ccccc2)c2ccccc2)CC1 | nt | i | i | 69.7 | 32.5
CO[C@@H]1CN(C)C(=O)c2ccc(NC(=O)C3CCCC3)cc2OC[C@@H](C)N(CC2CC2)C[C@H]1C | i | nt | nt | nt | nt
CCOCCC(=O)Nc1ccc2c(c1)c(=O)n(C)n2Cc1cccc(C(F)(F)F)c1 | i | nt | i | 177 | i
O=[N+]([O-])c1ccc(N2CCOCC2)c(S(=O)(=O)N2CCOCC2)c1 | i | i | i | i | i
CC(=O)OC1CC2CCC3C(CCC4(C)C3CC([N+]3(C)CCCCC3)C4OC(C)=O)C2(C)CC1[N+]1(C)CCCCC1 (stereo not drawn) | nt | i | nt | nt | nt
CCOC(=O)Cc1csc(NC(=O)/C=C/c2ccc(Br)o2)n1 | i | i | i | i | 75
Cc1cc(N2CCN(c3ccccn3)CC2)n2c(nc3ccccc32)c1C#N | i | i | i | i | i
C[C@@H]1CN([C@H](C)CO)C(=O)c2cc(NC(=O)Cc3ccccc3)ccc2O[C@@H](C)CCCCO[C@H]1CN(C)C(=O)Nc1ccccc1 | i | nt | nt | nt | nt
O=C(c1ccc(F)cc1)c1cc2ccc(O)cc2oc1=O | i | i | i | i | i
CC1COC(=O)CCC=CCC(CC(=O)N(CCO)Cc2ccccc2)C(=O)N1 (stereo not drawn) | nt | i | nt | nt | nt
CCOc1ccc(C=NNC(=O)c2ccc(F)cc2)cc1CN1CC2CC(C1)c1cccc(=O)n1C2 (stereo not drawn) | nt | i | nt | nt | nt
CC1Cc2cc(/C(O)=C3/C(=O)C(=O)N(CCCn4ccnc4)C3c3ccc(F)cc3)ccc2O1 (stereo not drawn) | i | i | i | i | 31.7
COc1cc(OC)c2c(C)cc(=O)oc2c1 | i | nt | i | + | i
C=CC1c2cc(C)ccc2N(S(=O)(=O)c2ccc(C)cc2)C(c2ccccc2)C1(C#N)C#N (stereo not drawn) | nt | i | nt | nt | nt
Nc1nc(NCc2ccccc2)nc(NCCO)c1[N+](=O)[O-] | i | i | i | i | 31.7
N#Cc1c(N)n(-c2cccc(C(=O)O)c2)c2nc3ccccc3nc12 | i | i | i | + | 43
SMILES | Mtb BioA inh | Mtb hypoxia inh | FadD28 FP inh | FBA Mtb inh | GDH-TPI counter
CCC(=O)N1[C@@H]2c3ccc(/C=C/c4ccccc4)c(=O)n3C[C@H]1[C@H](CO)[C@H]2C(=O)N1CCOCC1 | i | nt | nt | nt | nt
O=C(COC(=O)c1cc(-c2ccc(Cl)s2)nc2ccccc12)NCc1ccco1 | nt | nt | i | i | i
CC(=O)N(C)C[C@@H]1Oc2ncc(C3=CCCC3)cc2C(=O)N([C@H](C)CO)C[C@@H]1C | i | nt | nt | nt | nt
COc1ccc2c(c1OC)C(=O)OC2 | i | nt | i | i | i
COc1ccc(C2C3=C(CC(C)(C)CC3=O)N(CCN3CCOCC3)C3=C2C(=O)CC(C)(C)C3)cc1 | i | i | i | i | i
CC(=O)Oc1ccc(/C=N/NC2=NS(=O)(=O)c3ccccc32)cc1 | i | nt | i | i | 35
COc1ccc(NC(=O)c2cc(-c3ccco3)nc3ccccc23)cc1 | nt | i | i | i | i
CCCNC(=O)[C@H]1[C@H](CO)[C@H]2Cn3c(ccc(-c4cncnc4)c3=O)[C@H]2N1C(=O)c1ccccc1F | i | nt | nt | nt | nt
Cn1c(=O)c2cc(NC(=S)NCc3ccccc3F)ccc2n1Cc1cccc(C(F)(F)F)c1 | i | nt | i | i | i
CCCC(=O)Oc1ccc2c(C)cc(=O)oc2c1 | nt | i | i | + | i
CC(C)COc1ccc(CSCCNC(=S)Nc2ccccc2)cc1 | i | nt | i | 74.0 | i
